Each structure is given as a SMILES string. “And” between values parts separate entries of the source, which are not always exact repeats. Identical values can stand only once. This is part of a sample that, as a whole, favours compounds with a hit. Of some 83,000 tested, about 20% had one in any assay.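 Single-dose data. Exposure time 48 hours. Values below 10 considered active.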 A number with no mark means an inactive call. The source made the active and inactive calls.

This test relates to MDA-MB-468 breast. Put plainly: NCI-60 one-dose screen, 48 h (100 = growth as untreated, 0 = no growth, -100 = all killed). The settings on record: 10 µM unless noted.
`C=C1/C(=C\C=C2/CCC[C@]3(C)[C@@H]([C@H](C)CCCC(C)(C)O)CC[C@@H]23)C[C@@H](OC(=O)CBr)C[C@@H]1O`: the growth is 72.8%. Under `CCCCCN(CCCCC)CC(O)c1cc2c(c3ccccc13)CCCC2` (stereo unspecified) stands 72.1% and 81.2%.

Regarding `C=CC(CC(c1ccccc1)(c1ccccc1)c1ccccc1)N(CC)CC` (stereo unspecified), the growth was 30.5%.

For the compound `Cc1cc(N=O)cc(C(C)(C)C)c1O`, the growth was 91%. For `Nc1c(C(=O)Nc2cccc([N+](=O)[O-])c2)sc2nc3c(cc12)C(O)CCC3` (stereo unspecified) the value was 53.5%. On to `O=C([C@@H](COCc1ccccc1)N1C(=O)[C@@H](N2C(=O)OC[C@@H]2c2ccccc2)[C@H]1/C=C/c1ccccc1)N1CCC(CCN2CCCCC2)CC1`, for which the growth was 64.8%.

As to `Nc1ncnc(Nc2ccc(C(F)(F)F)cc2)n1`, the growth is 108%. Regarding `COc1cc(N)c2ncccc2c1SC`, the growth was 107%. Regarding `CCNc1nc2cc(Nc3ccnc4cc(Cl)ccc34)ccc2o1`, the growth is 41.2%. Under `N=c1nc(N2CCCCC2)cc(N)n1O` stands 97.1%; under `CC(=O)Nc1ccc(NC(=O)Nc2cccc(-c3nc(-c4ccc(NC(=O)c5cccs5)cc4Cl)no3)c2)cc1C(F)(F)F`, -77.7% (active).

Regarding `CCCCCCCCNC(=O)[C@@H](N)CSCOC(C)=O`, the growth was 89.8%.

On to `Nc1[nH]c(=S)nc2oc(-c3ccccc3)c(-c3ccccc3)c12`, for which the growth is 98.8%. Under `NC(CO)(CO)c1ccccc1` stands 79.9%; under `C/C(Cc1ccccc1)=N\O`, 106%; under `O=C1OCC2=C1C(c1cccc(C(F)(F)F)c1)c1cc3c(cc1N2CCO)CCC3` (stereo unspecified), -1.26% (active). Under `C[C@@H](Nc1cc(F)cc(F)c1)c1cc(C(=O)N(C)C)cc2c(=O)cc(N3CCOCC3)oc12` stands 12.6%; under `O=C(N/N=C/c1cccs1)c1[nH]c2ccc(Br)cc2c1-c1ccccc1`, -8.42% (active); under `OCCn1cc(-c2nc(-c3c[nH]c4ncccc34)cs2)c2cc(F)ccc21`, -11.1% (active). Under `N#Cc1nc(-c2ccccc2)oc1S(=O)(=O)N1CCCCC1` stands 21.8%; under `CCCNC(=O)Oc1ccc(/C(=C(/C)Cc2ccc(OC)cc2)c2ccc(OCCN3CCCC3)cc2)cc1`, 69%; under `C=C1C(=O)O[C@H]2[C@H]1CC/C(COC(=O)NCc1cc[nH]c1)=C\CC[C@@]1(C)O[C@@H]21`, 16.8%.

As for `Nc1n[nH]c2cccc(C#Cc3cccc(C(=O)Nc4ccc(Cl)c(C(F)(F)F)c4)c3)c12`, the growth is 74.4%. For `COc1ccc(/C=C(\C#N)C(=O)N2c3ccccc3Sc3ccc(SC)cc32)cc1F`, the growth was 72.3%.

On to `O=C1C(=O)/C(=C/c2ccccc2)CCCCCC/C1=C/c1ccccc1`, for which the growth is 65.7%. Take `CCOC1(OCC)OC(c2ccccc2)=C(C#N)C(/C=C\c2ccccc2)C1(OCC)OCC` (stereo unspecified): the growth is 56.7%.

The values are drawn from PubChem BioAssay (NCI).
